TcdB GH inh = blocks C. difficile toxin B glycohydrolase activity | inhibition, % at 9.99 µM | AID 652162 | TcdB glycohydrolase enzymatic assay, plate reader | hit rate 0.24% among 350,000; in the data active means inhibition above about 10%
MazF activator = activators of E. coli MazEF toxin-antitoxin RNase; FAM/BHQ RNA-DNA oligo cleavage fluorescence, 5 h; P0AE70; activation, % at 20 µM; hit rate 0.32% among 350,000; in the data active means activation above about 50%
Target sequence (P0AE70 whole entry, looked up): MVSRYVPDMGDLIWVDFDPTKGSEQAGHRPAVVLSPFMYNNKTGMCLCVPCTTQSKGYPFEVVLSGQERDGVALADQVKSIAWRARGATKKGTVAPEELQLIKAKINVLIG
Yp Topo-I inh = Y. pestis Topo-I inhibition via cleavage products. activity, % at 10 µM. Y. pestis Topo-I cleavage product accumulation, plate reader. hit rate 0.064% among 360,000. AID 504884; in the data active means activity above about 50%, passing the limit was not always enough
Mtb BioA inh = inhibitors of Mycobacterium tuberculosis BioA enzyme. purified M. tuberculosis BioA enzyme, plate reader. inhibition, % at 9.99 µM. hit rate 0.096% among 360,000; in the data active means inhibition above about 40%
FadD28 FP inh = inhibitors of Mycobacterium tuberculosis FadD28 bisubstrate binding | FadD28 bisubstrate probe binding, fluorescence polarization | inhibition, % at 12.5 µM | hit rate 0.22% among 360,000 | AID 588549; in the data active means inhibition above about 8.5%, passing the limit was not always enough
DUSP3 inh = DUSP3 (human) phosphatase inhibition. P51452. recombinant VHR phosphatase, pNPP absorbance. inhibition, % at 13.3 µM. hit rate 0.52% among 290,000; in the data active means inhibition above about 50%
Target sequence (P51452 whole entry, looked up): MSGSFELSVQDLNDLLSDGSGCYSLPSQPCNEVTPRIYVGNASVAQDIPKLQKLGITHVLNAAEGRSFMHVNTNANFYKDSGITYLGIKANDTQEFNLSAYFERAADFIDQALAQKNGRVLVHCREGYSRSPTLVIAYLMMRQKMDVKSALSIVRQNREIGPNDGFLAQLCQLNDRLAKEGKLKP
* hit, by the source's call; . = not tested or not shown; + = active, no number. The list is not random: actives were taken first. Their share in the collection is about 1%.

SMILES | TcdB GH inh | MazF activator | Yp Topo-I inh | Mtb BioA inh | FadD28 FP inh | DUSP3 inh
CCNC(=S)N/N=C/c1cn(Cc2ccc(F)cc2)c2ccccc12 | -0.9 | -4.2 | -8.4 | . | -2.3 | -7.9
O=C(NC1CC2CCCC(C1)N2Cc1ccccc1)c1cccc(F)c1 (stereo not given) | 0.6 | 18.1 | 6.1 | 2.2 | -0.5 | 55.7*
O=c1oc(-c2cccs2)nc2sc3c(c12)CCC3 | 1.0 | -1.2 | 3.1 | -0.3 | -0.9 | 13.9
COc1ccc(-c2cc(C)no2)cc1S(=O)(=O)N1CCOc2ccc(C)cc21 | 1.0 | 76.2* | -2.5 | -1.6 | -4.6 | -0.7
COc1ccccc1/C=C1/SC(=S)N(CCC(=O)Nc2cccnc2)C1=O | 6.8 | 435.4* | 18.5 | -1.8 | . | 5.4
COc1ccc(/C=C2\SC(c3ccc(C)cc3)=NC2=O)cc1OC | . | + | -2.9 | 2.9 | 0.2 | -0.9
Cc1nc(S/C(=C\c2ccc(OCc3ccccc3Cl)cc2)C(=O)O)n[nH]1 | . | 6.0 | -1.4 | -1.8 | -1.5 | 35.3
COc1ccc(CCC(=O)NC(C)c2ccccc2)cc1OC (stereo not given) | 0.5 | 3.9 | -3.6 | -1.6 | 0.0 | 56.9*
COc1ccc(OCc2cc(C(=O)NC(C)c3cnn(C)c3)no2)c(Cl)c1 (stereo not given) | -1.4 | -0.9 | 18.6 | 1.1 | -3.9 | 1.1
Nc1c(C(=O)c2ccccc2)sc2nsc(SCCN3CCOCC3)c12 | 2.2 | 126.7* | 25.6 | -1.6 | 0.2 | 29.8
Cc1cc(OCC(=O)NCc2ccc(S(N)(=O)=O)cc2)c2c3c(c(=O)oc2c1)CCC3 | 0.4 | 71.9* | 1.0 | -0.2 | -1.7 | -2.2
N#CCCN(CCC#N)C(=O)C1c2ccccc2Oc2ccccc21 | 0.9 | -13.4 | 2.5 | -10.0 | 11.1* | 5.8
Cc1ccc(CNC(=O)c2ccc3c(=O)n(CC4CCCO4)c(=S)[nH]c3c2)cc1 (stereo not given) | . | 5.2 | 4.8 | -0.5 | 0.7 | -6.0
CC(C(=O)OCC(=O)c1ccccc1)N1C(=O)C2C3CCC(C3)C2C1=O (stereo not given) | 4.6 | -3.6 | -0.8 | . | -3.6 | 54.4*
C[C@H]1CN([C@@H](C)CO)C(=O)c2cc(-c3ccc(C(=O)N(C)C)cc3)cnc2O[C@@H]1CN(C)C(=O)CN(C)C | 1.1 | . | . | -3.1 | . | .
C#CCSc1nc2sc3c(c2c(=O)n1C)CCC3 | 0.2 | -20.0 | 7.5 | -0.4 | -1.6 | 58.2*
COCC(=O)N(C)C[C@H]1Oc2cc(-c3ccc(C#N)cc3)ccc2S(=O)(=O)N([C@@H](C)CO)C[C@H]1C | 2.0 | . | . | 0.1 | . | .
COc1ccc(Cn2c(C)nc3c(c2=O)c2nc4ccccc4nc2n3Cc2ccco2)cc1 | 2.9 | -17.6 | 7.5 | -2.4 | -5.5 | .
C[C@H]1CN([C@@H](C)CO)C(=O)c2cc(Br)cnc2O[C@H]1CN(C)Cc1ccncc1 | -0.7 | . | . | -3.1 | . | .
C[C@H]1CN([C@@H](C)CO)C(=O)c2cccc(NC(=O)Nc3cccc4ccccc34)c2O[C@H]1CN(C)C(=O)Nc1ccc2c(c1)OCO2 | 1.2 | . | . | 0.8 | . | .
O=C(NCC1CCCO1)C1CCCN(S(=O)(=O)c2ccc(Cl)cc2)C1 (stereo not given) | 1.1 | 3.6 | 2.5 | -0.3 | -3.9 | 50.4*
O=C(C[C@H]1CC[C@@H](NS(=O)(=O)c2cccc(F)c2)[C@@H](CO)O1)NCc1ccc2c(c1)OCO2 | 1.3 | . | . | -2.1 | . | .
Cc1cc2oc(=O)cc(CNc3ccccc3F)c2cc1O | 0.7 | 8.9 | -7.4 | . | -3.5 | 13.3
O=c1[nH]c2ccc(S(=O)(=O)N3CCCCC3)cc2o1 | -0.1 | 9.4 | 3.6 | -0.9 | -1.5 | 4.4
Cc1ccc(S(=O)(=O)N[C@@H]2C=C[C@H](CC(=O)NCc3ccccc3F)O[C@H]2CO)cc1 | 1.2 | . | . | 1.4 | . | .
SMILES | TcdB GH inh | MazF activator | Yp Topo-I inh | Mtb BioA inh | FadD28 FP inh | DUSP3 inh
Nc1ccc2c(c1)[nH]c(=O)c1ccccc12 | 1.9 | 3.1 | -2.1 | . | -2.5 | .
O=C(Nc1ccc(O)cc1)c1ccc2c(c1)C(=O)N(Cc1ccco1)C2=O | 16.4* | 2.2 | -3.4 | . | 0.6 | -4.8
Nc1c(C(=O)NC2CC2)sc2nc3c(c(-c4ccco4)c12)CC/C3=C/c1ccco1 | . | -15.8 | -31.8 | . | 18.1* | 100.7
COc1ccc(N2CCCC2)c(NC(=O)c2ccc(Br)o2)c1 | 1.1 | 62.6* | 13.0 | -0.1 | 0.8 | 6.9
Cc1ccc(-c2nnc(SCC#CCOC(=O)c3cccs3)o2)cc1 | . | -3.4 | 55.7* | . | -1.9 | 22.9
CN(C)C(=O)C[C@@H]1CC[C@H]2[C@@H](COC[C@H](O)CN2C(=O)C2CCCC2)O1 | -0.9 | . | . | 1.9 | . | .
CCCNC(=O)NC(=O)COC(=O)c1cccc(NS(=O)(=O)c2ccc(F)c(F)c2)c1 | 3.8 | -2.3 | 5.7 | -1.4 | -1.6 | 4.6
CCOC(=O)c1c(S(=O)(=O)NCCCc2ccco2)c(C)n(C)c1C | -0.8 | 1.0 | 9.8 | -0.6 | -0.1 | 51.3*
Cc1cccc(-n2nnc(C(=O)NC3CCCc4ccccc43)c2N)c1 (stereo not given) | . | -5.0 | 13.5 | 0.4 | -3.6 | 52.1*
CCOC(=O)C1CCN(C(=O)Nc2ccc3nc(-c4ccco4)c(-c4ccco4)nc3c2)CC1 | . | 11.5 | -11.9 | -0.2 | 4.9 | 56.0*
O=S(=O)(CC(O)(c1ccccc1)c1ccccc1)CC(O)(c1ccccc1)c1ccccc1 | 1.0 | 69.3* | 28.9 | . | -1.2 | .
Cc1ccnc(NC(=O)CCS(=O)(=O)c2ccccc2)c1 | 0.6 | 8.1 | 3.2 | -1.3 | . | 16.3
COC(=O)c1sccc1NC(=O)Nc1cccc(C(C)=O)c1 | 3.0 | -1.7 | 3.5 | . | -4.4 | 26.3
CC(=O)Nc1ccc(S(=O)(=O)NCC2CCC(C(=O)NC3CCCCCC3)CC2)cc1 (stereo not given) | -0.3 | -48.4 | 4.3 | . | -4.1 | -11.3
CCC(=O)N[C@@H]1C=C[C@@H](CC(=O)NCCN2CCCCC2)O[C@H]1CO | 0.5 | . | . | 0.5 | . | .
CO[C@@H]1CN(C)C(=O)c2cc(NC(=O)c3ccccc3)ccc2OC[C@H](C)N(C(C)=O)C[C@@H]1C | -1.1 | . | . | -0.2 | . | .
Cc1ccc(/C=C2/SC(=O)NC2=S)o1 | . | -34.2 | -21.7 | -1.7 | 15.7* | 19.9
Nc1c(C(=O)NCc2ccc3c(c2)OCO3)nnn1CC(=O)Nc1ccc(Br)cc1 | 0.1 | 90.4* | 37.1 | -1.4 | -0.8 | -17.2
C[C@H]1CN([C@@H](C)CO)S(=O)(=O)c2ccc(C3=CCCC3)cc2O[C@@H]1CN(C)C(=O)c1ccccn1 | 0.2 | . | . | 0.8 | . | .
C[C@@H]1CN([C@@H](C)CO)C(=O)c2cc(NS(=O)(=O)c3cccs3)ccc2O[C@H]1CN(C)C(=O)Nc1ccc(C(F)(F)F)cc1 | -0.1 | . | . | 0.5 | . | .
COc1ccc(N=Cc2nc(-c3ccccc3)oc2OC(C)=O)cc1 | 2.7 | -25.3 | 15.2 | -0.6 | -1.7 | 8.5
O=C(Nc1ccccc1F)N[C@@H]1CC[C@H](CCNC(=O)C2CCCC2)O[C@H]1CO | -1.2 | . | . | 3.6 | . | .
CC(=O)N/C(=C\c1ccccc1)C(=O)OCC(=O)NC1CCCC1 | -7.2 | -3.8 | -2.6 | -3.4 | -2.4 | 58.3*
COc1ccc(CNC(=O)C(=O)c2cn(CC(=O)N3CCCC3)c3ccccc23)cc1 | 0.3 | 6.3 | 31.4 | -0.3 | -5.4 | 5.0
